This is a sample that favours compounds with a hit; in the whole collection about 19% have one here.
Giardia killer – kills Giardia lamblia. Giardia lamblia trophozoite viability. activity change, % at 7.66 µM, hits read low. hit rate 0.15% among 340,000; in the data active = activity change below about -80%; inconclusive = between about -30% and that limit;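 also: parasites exposed to compound for two days anaerobically before the ATP read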
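Giardia lamblia trophozoites (100 cells/well) were incubated with compounds for 48 h at 37 deg C under anaerobic conditions. Viability was read as ATP content by one-step luminescence after 15-30 min at room temperature.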
TDP1 inh – inhibitors of human tyrosyl-DNA phosphodiesterase TDP1. Q9NUW8. recombinant TDP1, AlphaScreen DNA substrate cleavage. Potency, µM (highest dose often 130 µM), usual class: inhibitors. hit rate 0.28% among 350,000. AID 485290; also: nearly all actives have a fitted effect of over 40% in size
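Steps: enzyme plus compound, 15 min RT; add biotin/phosphotyrosine-FITC oligonucleotide (15 nM final), react 5 min; add donor/acceptor beads (10 ug/ml final), 10 min; read AlphaScreen. Tdp1 at 1 nM final.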
ELG1 repair inh – inhibitors of ELG1-dependent DNA repair in HEK293T cells | HEK293T ELG1-luciferase reporter, luminescence, 16 h; DNA damage induced by 5-fluorouridine | Potency, µM (titrated, usually from 46.1 µM), most hits filed as inhibitors | hit rate 2.3% among 330,000 | AID 504467; also: nearly all actives have a fitted effect of over 55% in size
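Reporter activity after DNA damage by 5-fluorouridine is monitored. Compound-treated cells incubate 16 hr at 37 °C, then ONE-Glo is added for 30 min before luminescence reading.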
DT40 TDP1 CPT – DT40-hTDP1 cell growth loss with CPT; hit rate 12% among 420,000; chicken DT40 Tdp1-/-;hTDP1 cells + 20 nM CPT, ATP luminescence, 48 h; Potency, µM (titrated, usually from 46.2 µM), usual class: inhibitors; also: nearly all actives have a fitted effect of over 55% in size
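Chicken DT40 Tdp1-/- cells complemented with human TDP1, 400 cells/well, exposed to compounds plus 20 nM camptothecin for at least 48 h at 37 C; viability read as ATP content by CellTiter-Glo luminescence.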
TDP1 cell noCPT – qHTS for Inhibitors of human tyrosyl-DNA phosphodiesterase 1 (TDP1): qHTS in cells in absence of CPT | DT40 Tdp1-/- hTDP1 cells, no CPT, ATP luminescence, 48 h | Potency, µM (series often up to 46.2 µM), most hits filed as inhibitors | hit rate 15% among 420,000; also: nearly all actives have a fitted effect of over 55% in size
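Seeded 400 DT40-hTDP1 cells/well (vehicle DMSO, no 20 nM CPT); pinned compounds; ≥48 hr at 37 °C; CellTiter-Glo luminescence as viability measure.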
IL1B secr inh – inflammasome signaling inhibition, IL-1 beta readout | THP-1 LPS/ATP IL-1B secretion, AlphaLISA, 16 h; active compounds read low | activity change, % at 57.5 µM | hit rate 4.7% among 360,000; in the data active = activity change below about -50%; inconclusive = mostly about -30% to -49%
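Secreted IL-1B measured by AlphaLISA bead assay after 16 h compound exposure of THP-1 cells; compounds (final up to 57.5 uM) added 1 h before LPS (250 ng/mL) and ATP (1.25 mM) stimulation; lower signal means less secretion.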
Numbers stand for hits; . = inactive; ? = inconclusive; / = no result given; [ ] = dose if it differs, or a comment. Unless noted, calls follow the shape of the dose curve; as a rule, active = well fitted curve in the direction sought with a large enough effect; inconclusive = small, poorly fitted or top-dose-only effect, or another doubt; inactive = no such curve, though single readings can be large; an effect the other way counts as inactive or inconclusive.

SMILES	Giardia killer	TDP1 inh	ELG1 repair inh	DT40 TDP1 CPT	TDP1 cell noCPT	IL1B secr inh
Cc1ccc(NC(=O)CC2Oc3ccc(C)cc3NC2=O)c(C)c1 (stereo not drawn)	.	.	.	?	21µM	.
O=C(C[C@@H]1C/C=C\C[C@@H](Cc2ccc(F)cc2)C(=O)OC[C@H]2CCCN2C1=O)N[C@H](CO)Cc1ccccc1	.	.	?	?	21µM	.
O=c1[nH]cnc2c1ncn2-c1ccc(Cl)cc1	.	/	/	.	.	.
Cc1ccc2c(c1)C(c1ccccc1)N(C(=O)c1ccccc1[N+](=O)[O-])CC(=O)N2 (stereo not drawn)	.	/	21µM	12µM	9.2µM	.
CCCn1nnc(NC(=S)NC(=O)c2ccccc2OC)n1	.	.	.	?	18.4µM	.
O=C1C[C@@H](O)[C@@H](O)[C@H]2[C@@H]3C(=O)N(c4cccc(Oc5ccccc5)c4)C(=O)[C@@H]3CC[C@H]12	/	.[21 µM]	/	/	/	/
CN1CCN(S(=O)(=O)c2cccc(C(=O)N3CCN(c4ccccc4F)CC3)c2)CC1	.	/	.	.	.	.
COc1ccc(C(=O)/C=C/Nc2ccccn2)c(OC)c1	.	.	?	.	?	-63
CCc1cc(=O)oc2cc(C)cc(OC(C)C(=O)NCc3ccccn3)c12 (stereo not drawn)	.	.	.	.	.	.
CCOc1ccc(NC(=O)c2cc3n(n2)C(C(F)(F)F)CC(c2ccco2)N3)cc1 (stereo not drawn)	.	.	.	.	.	.
Cc1cccc(N2CCN(C(=O)c3c(-c4ccccc4)noc3C)CC2)c1C	.	.	?	2.9µM	1.5µM	.
COc1ccccc1N1CCN(C(=O)CCc2ccc(S(=O)(=O)NCC(C)C)cc2)CC1	.	.	/	?	23µM	.
CC1=C(C(=O)Nc2ccccc2)C(c2cccs2)n2nc(SCc3ccccc3F)nc2N1 (stereo not drawn)	/	.	/	.	.	/
Cc1c(C(=O)OCC(C)C)[nH]c2c1C(=O)CC(c1cccs1)C2 (stereo not drawn)	.	.	.	2.9µM	3.7µM	.
Cc1cccc(NC(=O)COC(=O)CN2CCCCCC2=O)c1C	.	.	.	.	.	.
CC1=CC(C)(C)Nc2ccc(OC(=O)CCN3C(=O)c4ccccc4C3=O)cc21	.	.	.	3.3µM	3.7µM	-99
CCOc1ccc(S(=O)(=O)Nc2cccc(C(=O)NCC(c3ccco3)N3CCCC3)c2)cc1 (stereo not drawn)	.	.	.	.	.	.
Cc1nn(Cc2ccc(Cl)cc2Cl)c(C)c1NC(=O)c1nn(C)cc1Cl	.	.	.	8.2µM	9.2µM	.
Nc1cc2ccncc2c2ccccc12	.	.	1.8µM	?	10µM	?
Nc1ccccc1C(=O)NNC1=C(C(=O)C(F)(F)F)CCC1	.	.	?	4.1µM	4.1µM	.
COc1cccc(OCC(=O)NC2CCS(=O)(=O)C2)c1 (stereo not drawn)	.	.	.	.	.	.
O=C(c1c(Cl)nc2sccn12)N1CCN(c2cccc(Cl)c2)CC1	.	.	?	2.3µM	2.3µM	.
CN(C)S(=O)(=O)N(CC(=O)Nc1ccc(C(F)(F)F)cc1)c1ccccc1	/	.	/	.	?	/
COc1ccc(OCCN2C(=O)NC3(CCc4ccccc4C3)C2=O)cc1 (stereo not drawn)	.	.	.	.	.	.
Cn1c(NC(=O)c2ccc(F)cc2)c(-c2cccs2)c(=O)c2ccccc21	.	.	.	?	?	-57.8
CCC(C)NC(=O)CSc1ccc(S(=O)(=O)N2CCN(Cc3ccccc3)CC2)cn1 (stereo not drawn)	.	.	?	?	29µM	.
COc1ccc(C(CNC(=O)c2ccc(S(=O)(=O)N3CC(C)CC(C)C3)cc2)N(C)C)cc1 (stereo not drawn)	.	.	?	?	29µM	-52
CC(=O)N1c2ccc(S(=O)(=O)NCCC(=O)Nc3ccc(C)cc3Br)cc2CC1C (stereo not drawn)	/	.	/	12µM	9.2µM	/
